Test results reported in PubChem BioAssay AID1259343 (VanderVen Lab, College of Veterinary Medicine, Cornell …, 2017).
Several values for one entry are separate records, joined by “and”; a condition that tells them apart may be missing. Identical values can stand only once. The whole screen tested about 6,200 compounds, of which about 2,900 (47%) were called active. Cut-off read from the data, not from the text of the source: active = inhibition above about 50%; inactive = the rest. The set was probably picked from earlier hits. Some of the results follow. The source holds several records for some structures; these can differ, active in one and inactive in another.

test: Mycobacterium tuberculosis growth inhibition, primary screen (AID 1259343); conditions: inhibition: at 10 µM, stronger effect = higher value; outcome: 10 uM

Question: Which inhibition does the source give for Clc1ccc(C=NOCc2nnc(-c3ccccc3Br)o2)cc1Cl here?
Answer: 50.2% (active)

Question: Which inhibition does the source give for CC(C)c1ccc(O)c(NC(=S)NC(=O)c2cncc(Br)c2)c1 here?
Answer: 99.5% (active)

Question: For CCCc1cc(=O)n2[nH]c(C)c(-c3ccccc3)c2n1, which inhibition is on record?
Answer: 78.8% (active) and -6.08% (inactive)

Question: With O=C(c1cc(COc2cccc(C(F)(F)F)c2)on1)N1CCCC(CCCO)C1 (stereo not given) as the compound, how does the inhibition read?
Answer: 47.5% (inactive)

Question: For OC(c1cccc(F)c1)c1ncc(-c2ccc(C(F)(F)F)cc2)[nH]1 (stereo not given), which inhibition is on record?
Answer: 19% (inactive)

Question: For CCc1cc(=O)[nH]c(-n2nc(C)cc2NC(=O)c2cccs2)n1, which inhibition is on record?
Answer: -29.6% (inactive)

Question: With Cc1cc(=O)[nH]c(-n2nc(C)cc2NC(=O)c2ccccc2)n1 as the compound, how does the inhibition read?
Answer: 101% (active)

Question: With CCC(CC)C(NC[c-]1[c-][c-][c-][c-]1)c1ccccc1.[Fe].[c-]1[c-][c-][cH-][c-]1 (stereo not given) as the compound, how does the inhibition read?
Answer: 36.6% (inactive)

Question: Which inhibition does the source give for CCC(C)(C)NS(=O)(=O)c1ccc(Cl)c(Cl)c1 here?
Answer: 82.7% (active)

Question: For CCc1cnc(C)nc1N1CCCC(C(=O)c2ccc(C(F)(F)F)cc2)C1 (stereo not given), which inhibition is on record?
Answer: 51.3% (active)

Question: For CCCCN=C1SCC(c2cc(C)n(Cc3ccco3)c2C)=NN1C, which inhibition is on record?
Answer: 44% (inactive)

Question: For Brc1ccccc1CNCC1COc2ccccc2O1 (stereo not given), which inhibition is on record?
Answer: -26.4% (inactive)

Question: Which inhibition does the source give for O=P(Nc1cccc(F)c1)(Oc1ccccc1F)Oc1ccccc1F here?
Answer: 22% (inactive)

Question: Which inhibition does the source give for CCNC(=O)NC(=O)C(C)Sc1nnc(Nc2ccc(C)cc2)s1 (stereo not given) here?
Answer: 99.2% (active)

Question: With Cc1cccc(CO[C@]2(C(=O)NCC3CCCO3)CC(OCc3ccc(F)cc3)[C@H](O)[C@H](O)C2)c1 (stereo not given in full) as the compound, how does the inhibition read?
Answer: -13% (inactive)

Question: With O=C(Nc1ncccc1OC(F)F)c1cncc(Br)c1 as the compound, how does the inhibition read?
Answer: 89.3% (active)

Question: Which inhibition does the source give for COc1ccc(/C=C(/C#N)c2c[nH]c3ccccc23)cc1 here?
Answer: 33.9% (inactive)

Question: Which inhibition does the source give for CCN1CCc2c(sc3nc(C4CCCCC4)nc(N4CCNCC4)c23)C1 here?
Answer: 50.1% (active)

Question: Which inhibition does the source give for c1ccc(-c2nnc3n2NC(c2ccc4c(c2)OCO4)S3)cc1 (stereo not given) here?
Answer: -2.01% (inactive)

Question: Which inhibition does the source give for CC1(C(=O)NCc2cccc3ccccc23)CCN1CCCc1ccccc1 (stereo not given) here?
Answer: 32.3% (inactive)

Question: Which inhibition does the source give for CN(Cc1ccccc1C#N)c1ccc2ccccc2c1 here?
Answer: 30.3% (inactive)

Question: Which inhibition does the source give for O=C(Nc1ccc(Oc2ccccc2Cl)cc1)N1CCOC2CCCCC21 (stereo not given) here?
Answer: 26.2% (inactive)

Question: With COc1ccc(-c2ccc(C(=O)N3CCC(C(N)=O)C3)c(F)c2)cc1 (stereo not given) as the compound, how does the inhibition read?
Answer: 69.6% (active)

Question: With Cc1nc(Cl)sc1S(=O)(=O)NCC(C)c1ccccc1 (stereo not given) as the compound, how does the inhibition read?
Answer: 24.9% (inactive)

Question: For Cc1c(Cc2ccccc2)c(=O)oc2cc(OCC(N)=O)ccc12, which inhibition is on record?
Answer: 62.1% (active)

Question: Which inhibition does the source give for Fc1ccc(CC2CCN(Cc3nc(CC4CC4)no3)CC2)cc1 here?
Answer: 83.5% (active)

Question: With COC(=O)c1ccccc1NCc1cc(=O)oc2cc(O)c(O)cc12 as the compound, how does the inhibition read?
Answer: 75.9% (active)

Question: With CCOC(=O)C1=C(COC(=O)c2ccc([N+](=O)[O-])s2)NC(=O)NC1C (stereo not given) as the compound, how does the inhibition read?
Answer: 21.7% (inactive)

Question: For Cc1oc(-c2ccc(Cl)cc2)nc1CN(C)Cc1ccc2nonc2c1, which inhibition is on record?
Answer: 31.7% (inactive)

Question: With CC(C)(O)C#Cc1ccc(C(=O)NCc2cnn(-c3ccc(F)cc3)c2)o1 as the compound, how does the inhibition read?
Answer: 36.3% (inactive)

Question: With CC(=NNC(=O)c1cc(-c2ccc(Cl)s2)[nH]n1)c1ccccc1O as the compound, how does the inhibition read?
Answer: 40.9% (inactive)

Question: With Cc1ccc(-n2c(-c3ccc(Cl)cc3)cc(C(=O)N3CCN(c4cccc(Cl)c4)CC3)c2C)cc1 as the compound, how does the inhibition read?
Answer: 33.6% (inactive)

Question: Which inhibition does the source give for O=C(Nc1ccccn1)C1CCN(c2cccc(C(F)(F)F)n2)CC1 here?
Answer: 92.4% (active)

Question: Which inhibition does the source give for COc1cc(/C=C/c2ncc(C(=O)O)s2)cc(Cl)c1OC here?
Answer: 80.2% (active)

Question: For COc1c(N2CCNC(C)C2)c(F)cc2c(=O)c(C(=O)O)cn(C3CC3)c12 (stereo not given), which inhibition is on record?
Answer: 98% (active)

Question: For NC(=O)C1(N2CCCCC2)CCN(c2nc(-c3ccc(Cl)cc3Cl)cs2)CC1, which inhibition is on record?
Answer: -20.2% (inactive)

Question: Which inhibition does the source give for N#CC(=CC=Cc1ccc([N+](=O)[O-])o1)c1nc2ccccc2[nH]1 here?
Answer: 101% (active)

Question: With COc1ccc(Nc2ncc([N+](=O)[O-])cc2[N+](=O)[O-])cc1 as the compound, how does the inhibition read?
Answer: inactive

Question: For O=S(=O)(c1cc(Br)ccc1Br)N1CCc2ccccc21, which inhibition is on record?
Answer: 102% (active)

Question: For FC(F)(F)CN1CCC(NCc2ccc(-c3ccccc3Cl)s2)C1 (stereo not given), which inhibition is on record?
Answer: 26.6% (inactive)

Question: For C[C@]12C=CC(=O)C=C1CC[C@@H]1C2=CC[C@]2(C)[C@@H](C(=O)CN3CCN(c4cc(N5CCCC5)nc(N5CCCC5)n4)CC3)CC[C@@H]12, which inhibition is on record?
Answer: 89.9% (active)

Question: Which inhibition does the source give for O=C(NCc1ccccc1F)c1cccc(COCC(F)(F)C(F)F)c1 here?
Answer: 68.7% (active)

Question: For O=S(=O)(NC1CCCCCC1)c1ccc(F)c(F)c1, which inhibition is on record?
Answer: -47.6% (inactive)

Question: For c1ccc(Cn2cc(CN3CCN(c4ncccn4)CC3)c(-c3cc4ccccc4o3)n2)cc1, which inhibition is on record?
Answer: inactive

Question: With COC(=O)CC1CC(=O)C2C(=O)c3c(OC)ccc(Br)c3C2C1 (stereo not given) as the compound, how does the inhibition read?
Answer: 28.1% (inactive)

Question: For CC(C)CCNC(=O)c1c(O)nc2sccn2c1=O, which inhibition is on record?
Answer: 89.6% (active)

Question: Which inhibition does the source give for Fc1ccccc1NC(=S)NCC1COc2ccccc2O1 (stereo not given) here?
Answer: 11.1% (inactive)

Question: Which inhibition does the source give for CCc1cc2c(SCC(=O)C(C)(C)C)ncnc2s1 here?
Answer: -53% (inactive)

Question: With Cc1nc(-c2c[nH]c(C(=O)N(C)C3CCC(C)CC3)c2)cs1 (stereo not given) as the compound, how does the inhibition read?
Answer: 29.5% (inactive)

Question: For COc1cccc(C(=O)Nc2nc(-c3ccccc3)cs2)c1, which inhibition is on record?
Answer: 71.2% (active)

Question: For COc1cccc(CC(=O)N2CCOC(COc3ccc(Cl)c(C)c3)C2)c1 (stereo not given), which inhibition is on record?
Answer: 4.53% (inactive)

Question: Which inhibition does the source give for COc1ccc(NC(=O)c2sc(=O)n(Cc3cccc(F)c3)c2C)cc1 here?
Answer: 60.5% (active)

Question: For CCOc1ccc2nc(CN3CCN(CC=C(C)C)C(CCO)C3)ccc2c1 (stereo not given), which inhibition is on record?
Answer: inactive

Question: Which inhibition does the source give for Cc1ccc(-c2nnn(CC(=O)N3CCCCCC3)n2)cc1 here?
Answer: 15.3% (inactive)

Question: Which inhibition does the source give for Cc1ccc(CNS(=O)(=O)Cc2ccc(F)cc2)cc1F here?
Answer: 29.8% (inactive)

Question: Which inhibition does the source give for O=C(c1ccc2c(c1)OCO2)C1CCCN(Cc2nc3ccccc3s2)C1 (stereo not given) here?
Answer: inactive

Question: With O=C(O)c1cnc(/C=C/c2cccc(C(F)(F)F)c2)s1 as the compound, how does the inhibition read?
Answer: -17.4% (inactive)

Question: Which inhibition does the source give for O=C(COc1ccc(F)cc1)N1CCOC(COc2cccc(C(F)(F)F)c2)C1 (stereo not given) here?
Answer: 15.7% (inactive)

Question: For CC(Nc1cc(N2CCNCC2)ccc1[N+](=O)[O-])C12CC3CC(CC(C3)C1)C2 (stereo not given), which inhibition is on record?
Answer: 59.9% (active)

Question: Which inhibition does the source give for O=C(c1csc(COc2ccc(F)cc2F)n1)N1CCCC1 here?
Answer: -0.05% (inactive)

Question: For CC(C)c1cc(=O)[nH]c(-n2nc(-c3cccs3)cc2NC(=O)c2cc3ccccc3o2)n1, which inhibition is on record?
Answer: 100% (active)

Question: Which inhibition does the source give for CC1=NOC(C(=O)Nc2ccccc2OCCCc2ccccc2)C1 (stereo not given) here?
Answer: 55.6% (active)

Question: For O=[N+]([O-])c1cc(S(=O)(=O)Oc2cccc(Cl)c2Cl)ccc1Cl, which inhibition is on record?
Answer: -21.3% (inactive)

Question: Which inhibition does the source give for COCC(=O)Nc1cccc(-c2ccc3c(c2)OCCO3)c1 here?
Answer: 63.2% (active)

Question: For c1cc2c(s1)CCN(Cc1nc(-c3ccc4c(c3)OCO4)no1)C2, which inhibition is on record?
Answer: 22.1% (inactive)
